Measurements from PubChem BioAssay.
Active and inactive are the calls of the source. How the calls were made is not given here.

The compounds below were run against Pantothenate synthetase (Mycobacterium tuberculosis (strain ATCC 25618 / H37Rv)) (UniProt P9WIL5) (assay: Coupled enzyme confirmation of inhibitors against recombinant Mtb PanC (AID 375;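 further: 0% = full reaction with vehicle and 100% = no enzyme background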)). Details: coupled enzyme assay; at 10 µM, hits give high values.
Sequence of Pantothenate synthetase (Mycobacterium tuberculosis (strain ATCC 25618 / H37Rv)) (P9WIL5 whole entry, looked up): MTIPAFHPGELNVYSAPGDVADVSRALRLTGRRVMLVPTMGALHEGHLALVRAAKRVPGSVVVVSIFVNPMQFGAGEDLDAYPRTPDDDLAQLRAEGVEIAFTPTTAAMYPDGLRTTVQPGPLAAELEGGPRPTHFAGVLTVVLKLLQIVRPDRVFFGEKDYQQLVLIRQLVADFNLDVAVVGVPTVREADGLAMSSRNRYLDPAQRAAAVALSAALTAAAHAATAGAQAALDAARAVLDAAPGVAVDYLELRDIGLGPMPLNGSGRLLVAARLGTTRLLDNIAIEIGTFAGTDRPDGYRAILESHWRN

Compound | inhibition
Cc1nc(-c2ccccc2)sc1C(N)=O | 0% (inactive)
CCOc1ccccc1OCC(=O)NCc1ccco1 | 0% (inactive)
O=C1NC(c2cccs2)Nc2ccccc21 (centres undefined) | 0% (inactive)
CC(C(=O)N1CCCCC1)n1ncn2cccc2c1=O (centres undefined) | 0% (inactive)
O=C(O)c1ccc(NC(=O)c2cccs2)cc1 | 0% (inactive)
C=CCn1c(SCc2ccc(C#N)cc2)nnc1-c1cccc(Cl)c1 | 1% (inactive)
CN1C(=O)CC(C(=O)Nc2ccc(F)cc2)SC1=Nc1ccc2c(c1)OCO2 (centres undefined) | 0% (inactive)
O=C(CCCNS(=O)(=O)c1ccccc1)NCc1ccco1 | 0% (inactive)
N#Cc1nc(COc2ccccc2)oc1NCCCn1ccnc1 | 0% (inactive)
O=C(CSc1nnc(Cc2cc(=O)[nH]c(=O)[nH]2)n1-c1ccccc1)NCC1CCCO1 (centres undefined) | 0% (inactive)
OCCn1c(CSc2nnc(-c3ccco3)n2-c2ccccc2)nc2ccc(Cl)cc21 | 2% (inactive)
CC(C)Oc1ccc(N2CC(C(=O)Nc3ccccc3F)CC2=O)cc1 (centres undefined) | 0% (inactive)
CC(=O)Nc1c(I)c(NC(C)=O)c(I)c(C(=O)O)c1I | 1% (inactive)
O=C(CNS(=O)(=O)c1ccc(Br)s1)N1CCN(c2ncccn2)CC1 | 0% (inactive)
N#Cc1c(NC(=O)CSc2nc(N)cc(=O)[nH]2)sc2c1CCCCCC2 | 0% (inactive)
CCOC(=O)COc1ccc(S(=O)(=O)N2CCc3ccccc3C2)cc1 | 0% (inactive)
COc1ccc(-c2nn3c(-c4cccc(C)c4)nnc3s2)cc1OC | 4% (inactive)
CCOCCn1c(CN2CCN(c3cccc(Cl)c3)CC2)nc2c1c(=O)n(C)c(=O)n2C | 4% (inactive)
Cc1nc2sccn2c(=O)c1CCN1CCC(=C(c2ccc(F)cc2)c2ccc(F)cc2)CC1 | 0% (inactive)
CCNC(=O)c1ccc(NS(=O)(=O)c2ccccc2)cc1 | 6% (inactive)

Compound | inhibition
CCCC(=O)N=C1SC2CS(=O)(=O)CC2N1c1ccc(CC)cc1 (centres undefined) | 0% (inactive)
Cc1ccc2nc3c(cc2c1)CN(Cc1ccco1)C(=NCC1CCCO1)S3 (centres undefined) | 0% (inactive)
CCCCn1c(=O)[nH]c(=O)c2c1nc(COc1ccc(C#N)cc1)n2CCC | 4% (inactive)
COCCOC(=O)C1=C(C)NC(C)=C(C(=O)OC(C)C)C1c1cccc([N+](=O)[O-])c1 (centres undefined) | 0% (inactive)
CC(=O)Nc1ccc(Oc2ccc3nc(C)[nH]c3c2)cc1 | 0% (inactive)
CN(C)C(CNC(=O)Nc1cccc(Cl)c1)c1cccnc1 (centres undefined) | 0% (inactive)
O=P(O)(O)C(O)C(F)(F)C(F)(F)C(F)(F)C(F)F (centres undefined) | 0% (inactive)
COc1ccc(OC)c(C(=O)c2ccc(C(=O)O)cc2)c1 | 0% (inactive)
CCN(CC)CCN1C(=O)C(=O)/C(=C(/O)c2ccc(OC(C)C)cc2)C1c1ccncc1 (centres undefined) | 5% (inactive)
O=C(C1CCN(c2nnc(-n3cccc3)s2)CC1)N1CCN(Cc2ccc3c(c2)OCO3)CC1 | 10% (inactive)
O=C(COc1ccccc1Cl)NCc1ccco1 | 3% (inactive)
Cc1nc2sc(C(c3cccs3)N3CCOCC3)c(O)n2n1 (centres undefined) | 0% (inactive)
Cc1cccc2cc(CN(Cc3nnnn3Cc3ccccc3)C3CCCC3)c(=O)[nH]c12 | 0% (inactive)
O=C(Cn1ncc2ccccc21)N1CCN(c2cccc(C(F)(F)F)c2)CC1 | 2% (inactive)
O=C1c2oc3ccccc3c(=O)c2C(c2ccccn2)N1Cc1ccccc1 (centres undefined) | 13% (inactive)
CCOC(=O)N1CCN(Cc2nc3c(c(=O)n(C)c(=O)n3C)n2Cc2ccccc2)CC1 | 0% (inactive)
COc1cccc(C2C(C(N)=O)=C(C)Nc3nc(CCCO)nn32)c1OC (centres undefined) | 3% (inactive)
CCc1ccccc1OCCCCN1CCCC1 | 0% (inactive)
N#C/C(C(=O)N1CCOCC1)=C1/SC=C(c2ccccc2)N1c1ccccc1 | 7% (inactive)
